The text below walks through data of PMC5540273 (PLoS ONE, 2017).

The subject of one assay is T1, DRAK2.
T1 construct: gene STK17B

The next assay relates to T2, DRAK1.
T2 construct: gene STK17A

The Kd is the constant that tells how readily two partners part at equilibrium. High values mean lower affinity, low ones higher affinity.
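Note: kd values determined as follow-up on hits from a single-replicate KINOMEscan panel screen.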

On to `CSc1ccc(-c2cc3ncnc(SCC(=O)O)c3s2)cc1`, for which, in the assay with DRAK2, the Kd was 3.8 nM. On to `O=C(O)COc1ncnc2cc(-c3ccc4[nH]ncc4c3)sc12`, for which the figures for the Kd in the assay on DRAK1 and in the assay with DRAK2 were 250 nM and 30 nM, respectively.
